The supplement of paper PMC10849652
About 7,900 targets were measured; listed, in parts, are those with a hit and a random draw of the rest. About 0.6% of all pairs of compound and target were hits.

Tests used:
Test in all cases: log2 fold change, soluble protein after heating vs DMSO (PISA); higher = thermal stabilisation; K562 cells, 10 uM, 30 min; active = over 0.2 and 3.5 SD of the protein, either way, in both replicates (recomputed)
[1] = compound: CS(=O)(=O)c1ccc(-c2cnc(N)c(C(=O)Nc3ccccc3)n2)cc1
Method in brief: (§1)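 K562 cells at 2×10^6 cells/mL were treated with 10 μM compound for 30 min. Aliquots were heated for 3 min across 48°C-58°C, pooled, and extracted in PBS with 0.5% NP-40 at 4°C; soluble protein was the supernatant after 21,000xg for 90 min. Soluble protein was quantified by TMTpro 16plex LC-MS/MS with channel sums equalised, and reported as log2 fold change in thermal stability against DMSO controls, with values from duplicates.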

crizotinib = compound: C[C@@H](Oc1cc(-c2cnn(C3CCNCC3)c2)cnc1N)c1c(Cl)ccc(F)c1Cl [crizotinib]
Method in brief: as §1

[2] = compound: C[C@@H]1COCCN1C2=NC(=NC(=C2)C3(CC3)S(=O)(=O)C)C4=C5C=CNC5=CC=C4
Method in brief: as §1

[3] = compound: C[C@H](C1=CC=C(C=C1)C(=O)NC2=C3C=CNC3=NC=C2)N
Method in brief: as §1

duvelisib = compound: C[C@H](Nc1ncnc2nc[nH]c12)c1cc2cccc(Cl)c2c(=O)n1-c1ccccc1 [duvelisib]
Method in brief: as §1

gandotinib = compound: Cc1cc(Nc2cc(CN3CCOCC3)c3nc(C)c(Cc4ccc(Cl)cc4F)n3n2)n[nH]1 [gandotinib]
Method in brief: as §1

tozasertib = compound: Cc1cc(Nc2cc(N3CCN(C)CC3)nc(Sc3ccc(NC(=O)C4CC4)cc3)n2)n[nH]1 [tozasertib]
Method in brief: as §1

[4] = compound: Cc1cc(SCc2sc(-c3ccc(C(F)(F)F)cc3)nc2C)ccc1OCC(=O)O
Method in brief: as §1

doramapimod = compound: Cc1ccc(-n2nc(C(C)(C)C)cc2NC(=O)Nc2ccc(OCCN3CCOCC3)c3ccccc23)cc1 [doramapimod]
Method in brief: as §1

ispinesib = compound: Cc1ccc(C(=O)N(CCCN)[C@@H](c2nc3cc(Cl)ccc3c(=O)n2Cc2ccccc2)C(C)C)cc1 [ispinesib]
Method in brief: as §1

Measured: log2 fold change

FKBP4 (UniProt Q02790)
inactive: [1] 0.013 | crizotinib -0.008 | [2] 0.042 | [3] -0.068 | duvelisib 0.019 | gandotinib -0.105 | tozasertib -0.005 | [4] 0.077 | doramapimod -0.052 | ispinesib -0.017

FAT1 (UniProt Q14517)
active: doramapimod -0.435
inactive: [1] 0.027 | crizotinib 0.061 | [2] -0.054 | [3] 0.144 | duvelisib 0.026 | gandotinib 0.061 | tozasertib -0.124 | [4] 0.009 | ispinesib -0.096

GPKOW (UniProt Q92917)
inactive: [1] 0.004 | crizotinib -0.147 | [2] 0.104 | [3] -0.004 | duvelisib 0.087 | gandotinib -0.094 | tozasertib -0.121 | [4] 0.195 | doramapimod -0.03 | ispinesib -0.013

FERMT3 (UniProt Q86UX7)
inactive: [1] 0.038 | crizotinib -0.091 | [2] 0.02 | [3] -0.04 | duvelisib 0.005 | gandotinib -0.064 | tozasertib 0.022 | [4] 0.057 | doramapimod 0.001 | ispinesib -0.04

GINS2 (UniProt Q9Y248)
UniProt Q9Y248, sequence (Q9Y248 whole entry, looked up): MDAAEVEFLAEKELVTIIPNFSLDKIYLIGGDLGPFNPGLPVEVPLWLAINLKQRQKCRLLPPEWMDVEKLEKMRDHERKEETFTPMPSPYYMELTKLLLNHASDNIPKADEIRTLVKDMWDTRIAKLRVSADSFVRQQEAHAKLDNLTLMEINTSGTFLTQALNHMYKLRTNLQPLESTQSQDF
inactive: [1] -0.066 | crizotinib -0.036 | [2] -0.046 | [3] -0.15 | duvelisib 0.164 | gandotinib 0.004 | tozasertib 0.145 | [4] 0.247 | doramapimod 0.026 | ispinesib 0.167

HSPA8 (UniProt E9PK54)
inactive: [1] -0.05 | crizotinib -0.023 | [2] -0.272 | [3] 0.334 | duvelisib -0.05 | gandotinib 0.01 | tozasertib 0.033 | [4] 0.088 | doramapimod 0.143 | ispinesib 0.012

FMC1 (UniProt Q96HJ9)
UniProt Q96HJ9, sequence (Q96HJ9 whole entry, looked up): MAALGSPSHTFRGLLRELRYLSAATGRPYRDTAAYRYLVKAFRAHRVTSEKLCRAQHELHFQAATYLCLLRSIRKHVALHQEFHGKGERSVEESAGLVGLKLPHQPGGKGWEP
inactive: [1] 0.021 | crizotinib 0.195 | [2] -0.157 | [3] 0.082 | duvelisib -0.046 | gandotinib 0.024 | tozasertib -0.058 | [4] -0.018 | doramapimod -0.137 | ispinesib -0.314

HNRNPC isoform 2 (UniProt P07910)
UniProt P07910, sequence (P07910 whole entry, looked up): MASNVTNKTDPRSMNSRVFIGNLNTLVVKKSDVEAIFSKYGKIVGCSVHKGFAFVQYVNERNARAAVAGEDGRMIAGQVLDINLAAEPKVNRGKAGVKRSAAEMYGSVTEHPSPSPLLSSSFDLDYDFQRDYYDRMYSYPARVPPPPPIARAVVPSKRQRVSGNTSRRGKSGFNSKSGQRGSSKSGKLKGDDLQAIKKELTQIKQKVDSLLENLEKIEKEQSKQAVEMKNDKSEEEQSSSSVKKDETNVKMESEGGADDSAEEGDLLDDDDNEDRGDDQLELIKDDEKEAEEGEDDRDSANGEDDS
inactive: [1] -0.176 | crizotinib -0.061 | [2] -0.239 | [3] 0.532 | duvelisib -0.076 | gandotinib 0.197 | tozasertib 0.05 | [4] 0.125 | doramapimod 0.088 | ispinesib -0.35

GATA1 (UniProt P15976)
UniProt P15976, sequence (P15976 whole entry, looked up): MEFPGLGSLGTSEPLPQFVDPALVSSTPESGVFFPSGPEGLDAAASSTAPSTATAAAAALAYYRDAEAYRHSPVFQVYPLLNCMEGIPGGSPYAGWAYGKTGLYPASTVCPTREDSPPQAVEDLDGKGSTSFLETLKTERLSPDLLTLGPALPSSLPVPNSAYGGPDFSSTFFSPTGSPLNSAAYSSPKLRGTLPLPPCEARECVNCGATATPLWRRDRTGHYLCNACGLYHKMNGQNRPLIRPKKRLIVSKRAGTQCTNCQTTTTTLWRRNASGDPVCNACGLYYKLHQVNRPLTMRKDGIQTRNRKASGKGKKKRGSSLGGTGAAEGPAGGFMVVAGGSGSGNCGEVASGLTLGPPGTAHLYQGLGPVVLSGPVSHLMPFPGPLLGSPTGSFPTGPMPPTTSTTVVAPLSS
inactive: [1] 0.03 | crizotinib 0.16 | [2] -0.032 | [3] 0.046 | duvelisib -0.061 | gandotinib 0.112 | tozasertib 0.031 | [4] -0.071 | doramapimod 0.017 | ispinesib -0.063

HRAS (UniProt P01112)
UniProt P01112, sequence (P01112 whole entry, looked up): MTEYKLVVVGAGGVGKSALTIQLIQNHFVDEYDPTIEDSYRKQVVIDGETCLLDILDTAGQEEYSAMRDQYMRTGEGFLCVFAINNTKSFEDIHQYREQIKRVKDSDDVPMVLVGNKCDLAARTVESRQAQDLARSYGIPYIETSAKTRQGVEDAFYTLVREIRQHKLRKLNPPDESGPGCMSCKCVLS
inactive: [1] -0.064 | crizotinib 0.18 | [2] -0.129 | [3] -0.057 | duvelisib -0.025 | gandotinib 0.068 | tozasertib -0.149 | [4] -0.077 | doramapimod -0.032 | ispinesib 0.22

FOXO3 (UniProt O43524)
UniProt O43524, sequence (O43524 whole entry, looked up): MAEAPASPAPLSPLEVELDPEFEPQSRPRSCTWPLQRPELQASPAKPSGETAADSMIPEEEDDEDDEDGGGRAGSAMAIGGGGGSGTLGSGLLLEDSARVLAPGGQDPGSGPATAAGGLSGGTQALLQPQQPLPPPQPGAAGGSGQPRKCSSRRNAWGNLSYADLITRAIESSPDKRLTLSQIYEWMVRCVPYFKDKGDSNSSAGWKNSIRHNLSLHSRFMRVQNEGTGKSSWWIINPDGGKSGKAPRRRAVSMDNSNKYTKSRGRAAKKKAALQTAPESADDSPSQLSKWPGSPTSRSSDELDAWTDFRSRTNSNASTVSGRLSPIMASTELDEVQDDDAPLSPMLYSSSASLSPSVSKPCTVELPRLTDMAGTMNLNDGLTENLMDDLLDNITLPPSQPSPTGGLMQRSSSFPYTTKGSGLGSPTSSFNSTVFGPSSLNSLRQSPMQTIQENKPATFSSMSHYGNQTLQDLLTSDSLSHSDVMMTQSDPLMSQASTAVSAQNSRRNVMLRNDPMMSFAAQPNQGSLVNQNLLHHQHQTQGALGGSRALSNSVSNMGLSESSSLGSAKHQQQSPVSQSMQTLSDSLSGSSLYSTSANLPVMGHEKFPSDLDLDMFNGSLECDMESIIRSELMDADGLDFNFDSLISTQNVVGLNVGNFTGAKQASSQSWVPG
inactive: [1] -0.028 | [2] -0.444 | [3] 0.013 | duvelisib -0.354 | gandotinib -0.061 | tozasertib -0.095 | [4] 0.16 | doramapimod 0.005 | ispinesib -0.095
active: crizotinib -0.423

FOXK1 (UniProt P85037)
UniProt P85037, sequence (P85037 whole entry, looked up): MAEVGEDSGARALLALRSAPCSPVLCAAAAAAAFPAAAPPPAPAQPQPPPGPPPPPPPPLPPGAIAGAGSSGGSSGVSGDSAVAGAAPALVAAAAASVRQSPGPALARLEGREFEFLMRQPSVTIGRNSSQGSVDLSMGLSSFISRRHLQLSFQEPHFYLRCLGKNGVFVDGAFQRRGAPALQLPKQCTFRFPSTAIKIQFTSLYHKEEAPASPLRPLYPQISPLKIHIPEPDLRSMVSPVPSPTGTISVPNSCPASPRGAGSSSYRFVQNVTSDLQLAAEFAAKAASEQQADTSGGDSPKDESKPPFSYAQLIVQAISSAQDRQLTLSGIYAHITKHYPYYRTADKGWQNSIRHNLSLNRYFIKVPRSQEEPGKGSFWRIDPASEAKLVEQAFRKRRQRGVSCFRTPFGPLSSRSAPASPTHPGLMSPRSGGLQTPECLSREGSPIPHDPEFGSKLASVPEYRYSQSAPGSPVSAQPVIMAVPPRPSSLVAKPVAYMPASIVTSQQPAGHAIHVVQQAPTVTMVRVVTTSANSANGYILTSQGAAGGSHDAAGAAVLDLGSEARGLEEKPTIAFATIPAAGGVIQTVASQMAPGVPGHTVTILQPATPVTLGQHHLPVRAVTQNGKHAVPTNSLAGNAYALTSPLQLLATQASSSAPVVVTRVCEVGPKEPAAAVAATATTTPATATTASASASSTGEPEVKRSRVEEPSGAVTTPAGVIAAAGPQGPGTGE
active: [1] -1.1 | gandotinib -1.34
inactive: crizotinib 0.336 | [2] 0.897 | [3] -0.482 | duvelisib 0.582 | tozasertib 0.127 | [4] -0.148 | doramapimod -0.126 | ispinesib 0.373

HNRNPF (UniProt P52597)
UniProt P52597, sequence (P52597 whole entry, looked up): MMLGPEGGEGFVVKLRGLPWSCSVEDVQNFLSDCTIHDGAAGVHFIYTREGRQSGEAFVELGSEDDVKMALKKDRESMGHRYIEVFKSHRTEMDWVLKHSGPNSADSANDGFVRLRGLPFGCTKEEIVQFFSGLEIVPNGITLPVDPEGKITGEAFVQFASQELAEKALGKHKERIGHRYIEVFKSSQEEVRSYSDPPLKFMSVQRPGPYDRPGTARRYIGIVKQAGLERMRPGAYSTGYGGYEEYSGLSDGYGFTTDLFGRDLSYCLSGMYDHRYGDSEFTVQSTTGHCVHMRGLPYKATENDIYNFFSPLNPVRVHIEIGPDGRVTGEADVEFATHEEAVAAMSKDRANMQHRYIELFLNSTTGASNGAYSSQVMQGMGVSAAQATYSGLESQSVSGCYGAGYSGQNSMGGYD
inactive: [1] -0.016 | crizotinib -0.152 | [2] 0.047 | [3] -0.004 | duvelisib -0.061 | gandotinib -0.07 | tozasertib 0.071 | [4] 0.119 | doramapimod -0.03 | ispinesib -0.092

GTF2A1 (UniProt P52655)
inactive: [1] 0.061 | crizotinib 0.074 | [2] 0.061 | [3] -0.065 | duvelisib 0.082 | gandotinib 0.07 | tozasertib -0.027 | [4] -0.066 | doramapimod -0.107 | ispinesib 0.24

GOLPH3 (UniProt Q9H4A6)
UniProt Q9H4A6, sequence (Q9H4A6 whole entry, looked up): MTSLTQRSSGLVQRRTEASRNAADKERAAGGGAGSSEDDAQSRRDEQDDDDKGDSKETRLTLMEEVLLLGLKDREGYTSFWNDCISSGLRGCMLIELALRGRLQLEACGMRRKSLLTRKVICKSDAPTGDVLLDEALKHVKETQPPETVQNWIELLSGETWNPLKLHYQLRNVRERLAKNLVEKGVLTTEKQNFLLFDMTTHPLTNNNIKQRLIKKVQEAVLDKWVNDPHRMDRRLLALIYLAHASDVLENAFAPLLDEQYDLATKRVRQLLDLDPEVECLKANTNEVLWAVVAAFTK
inactive: [1] -0.028 | crizotinib 0.176 | [2] 0.006 | [3] -0.038 | duvelisib 0.047 | gandotinib -0.112 | tozasertib 0.024 | [4] 0.012 | doramapimod -0.011
active: ispinesib 0.379

FBXO6 (UniProt Q9NRD1)
active: crizotinib 0.475 | ispinesib 0.39
inactive: [1] 0.035 | [2] 0.052 | [3] -0.082 | duvelisib 0.04 | gandotinib 0.088 | tozasertib 0.036 | [4] 0.036 | doramapimod -0.049

GMEB2 (UniProt Q9UKD1)
inactive: [1] -0.012 | crizotinib 0.041 | [2] -0.063 | [3] -0.09 | duvelisib -0.028 | gandotinib -0.001 | tozasertib 0.051 | [4] 0.009 | doramapimod 0.053 | ispinesib 0.071

GYG1 (UniProt P46976)
UniProt P46976, sequence (P46976 whole entry, looked up): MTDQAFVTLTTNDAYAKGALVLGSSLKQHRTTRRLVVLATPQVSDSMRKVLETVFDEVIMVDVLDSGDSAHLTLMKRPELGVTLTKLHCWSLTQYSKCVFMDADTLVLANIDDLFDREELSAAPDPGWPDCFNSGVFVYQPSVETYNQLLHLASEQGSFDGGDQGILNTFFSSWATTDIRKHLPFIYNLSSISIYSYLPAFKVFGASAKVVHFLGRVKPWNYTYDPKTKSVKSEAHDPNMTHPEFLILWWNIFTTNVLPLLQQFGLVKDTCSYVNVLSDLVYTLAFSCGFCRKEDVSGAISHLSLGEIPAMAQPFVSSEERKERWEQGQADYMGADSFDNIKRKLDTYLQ
inactive: [1] -0.223 | crizotinib -0.037 | [2] -0.15 | [3] 0.018 | duvelisib -0.057 | gandotinib -0.12 | tozasertib 0.072 | [4] 0.09 | doramapimod 0.072 | ispinesib -0.12

IFT80 isoform 3 (UniProt Q9P2H3)
inactive: [1] -0.019 | crizotinib -0.01 | [2] 0.069 | [3] -0.031 | duvelisib 0.057 | gandotinib 0.053 | tozasertib -0.071 | [4] 0.05 | doramapimod 0.069 | ispinesib -0.051

FKBP7 (UniProt Q9Y680)
UniProt Q9Y680, sequence (Q9Y680 whole entry, looked up): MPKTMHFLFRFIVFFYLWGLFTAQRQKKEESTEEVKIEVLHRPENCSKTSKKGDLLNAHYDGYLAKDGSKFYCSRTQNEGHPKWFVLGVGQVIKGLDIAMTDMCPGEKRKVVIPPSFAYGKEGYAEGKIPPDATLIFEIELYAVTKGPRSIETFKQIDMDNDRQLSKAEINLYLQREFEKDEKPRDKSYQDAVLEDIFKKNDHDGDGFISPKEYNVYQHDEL
inactive: [1] 0.052 | crizotinib 0.094 | [2] 0.003 | [3] 0.114 | duvelisib -0.043 | gandotinib 0.114 | tozasertib -0.054 | [4] 0.005 | doramapimod -0.023 | ispinesib 0.044

GDPD1 (UniProt Q8N9F7)
UniProt Q8N9F7, sequence (Q8N9F7 whole entry, looked up): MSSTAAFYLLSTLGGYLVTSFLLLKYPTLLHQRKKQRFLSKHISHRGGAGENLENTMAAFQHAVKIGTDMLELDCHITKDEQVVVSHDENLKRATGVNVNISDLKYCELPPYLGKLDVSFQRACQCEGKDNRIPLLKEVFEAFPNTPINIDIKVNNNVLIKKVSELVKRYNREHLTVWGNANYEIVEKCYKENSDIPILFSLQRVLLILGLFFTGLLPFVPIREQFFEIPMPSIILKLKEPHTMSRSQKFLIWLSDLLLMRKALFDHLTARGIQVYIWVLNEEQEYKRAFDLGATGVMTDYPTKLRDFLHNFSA
inactive: [1] 0.086 | crizotinib 0.035 | [2] 0.074 | [3] -0.057 | duvelisib 0.023 | gandotinib 0.012 | tozasertib 0.043 | [4] -0.033 | doramapimod 0.078
active: ispinesib 0.353

HIC2 (UniProt Q96JB3)
inactive: [1] -0.037 | crizotinib 0.067 | [2] -0.079 | [3] 0.043 | duvelisib -0.103 | gandotinib 0.088 | tozasertib 0.121 | [4] 0.011 | doramapimod 0.121 | ispinesib -0.061

HECTD1 (UniProt Q9ULT8)
inactive: [1] -0.034 | crizotinib 0.084 | [2] 0.129 | [3] 0.072 | duvelisib -0.091 | gandotinib -0.062 | tozasertib 0.002 | [4] 0.06 | doramapimod -0.062 | ispinesib -0.126

IFI30 (UniProt P13284)
inactive: [1] 0.013 | crizotinib -0.011 | [2] -0.083 | [3] -0.02 | duvelisib -0.129 | gandotinib 0.042 | tozasertib 0.027 | [4] 0.035 | doramapimod -0.044 | ispinesib 0.002

GLYR1 (UniProt Q49A26)
inactive: [1] 0.033 | crizotinib 0.008 | [2] -0.125 | [3] 0.075 | duvelisib -0.179 | gandotinib 0.016 | tozasertib -0.18 | [4] -0.06 | doramapimod 0.117 | ispinesib -0.132

GDI1 (UniProt P31150)
UniProt P31150, sequence (P31150 whole entry, looked up): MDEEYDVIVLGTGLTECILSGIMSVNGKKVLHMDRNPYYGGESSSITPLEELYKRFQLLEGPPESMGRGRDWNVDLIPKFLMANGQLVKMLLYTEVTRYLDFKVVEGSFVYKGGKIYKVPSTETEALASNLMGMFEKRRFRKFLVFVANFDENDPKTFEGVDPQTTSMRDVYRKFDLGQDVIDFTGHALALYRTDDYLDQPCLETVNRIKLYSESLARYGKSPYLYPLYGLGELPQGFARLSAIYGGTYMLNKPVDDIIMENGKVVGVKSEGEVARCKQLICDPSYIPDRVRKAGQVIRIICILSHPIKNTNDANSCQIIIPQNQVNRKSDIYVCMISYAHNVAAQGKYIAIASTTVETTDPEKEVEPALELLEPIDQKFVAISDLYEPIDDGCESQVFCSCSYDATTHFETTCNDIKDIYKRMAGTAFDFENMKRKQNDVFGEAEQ
inactive: [1] 0.018 | crizotinib 0.026 | [2] 0.061 | [3] -0.054 | duvelisib 0.014 | gandotinib -0.049 | tozasertib 0.004 | [4] -0.009 | doramapimod -0.027 | ispinesib 0.084

GLUD1 (UniProt P00367)
inactive: [1] 0.16 | crizotinib -0.016 | [2] 0.058 | [3] 0.005 | duvelisib 0.006 | gandotinib 0.141 | tozasertib -0.071 | [4] -0.057 | doramapimod 0.048 | ispinesib -0.048

GABARAPL2 (UniProt P60520)
UniProt P60520, sequence (P60520 whole entry, looked up): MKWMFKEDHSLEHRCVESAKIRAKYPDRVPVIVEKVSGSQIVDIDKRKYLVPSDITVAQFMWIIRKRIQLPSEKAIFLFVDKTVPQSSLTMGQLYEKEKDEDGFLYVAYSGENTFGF
inactive: [1] 0.081 | crizotinib -0.178 | [2] 0.036 | [3] 0.006 | duvelisib 0.053 | gandotinib 0.039 | tozasertib 0.031 | [4] 0.005 | doramapimod -0.073 | ispinesib -0.151

HOMER1 (UniProt Q86YM7)
inactive: [1] -0.011 | crizotinib -0.015 | [2] 0.071 | [3] -0.014 | duvelisib 0.024 | gandotinib -0.068 | tozasertib 0.046 | [4] -0.002 | doramapimod 0.027 | ispinesib 0.083

HNRNPK isoform 2 (UniProt P61978)
inactive: [1] -0.01 | crizotinib 0.072 | [2] 0.074 | [3] -0.028 | duvelisib 0.036 | gandotinib -0.108 | tozasertib -0.021 | [4] 0.052 | doramapimod -0.064 | ispinesib -0.025
